Results on 39 compounds are retold here after PubChem BioAssay.

Each structure is given as a SMILES string. Several values for one entry are separate records, joined by “and”; a condition that tells them apart may be missing. Identical values can stand only once. Activity calls are given as the source filed them.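 Rule for the calls, unless noted: active = inhibition above 50%, about 3 SD of the validation set; inactive = the rest.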

Test system in the first experiment: not listed separately
Nature of the experiment: inhibitors of CD8+ T cell-vesicle binding, pilot screen, LFA-1/ICAM-1 modulator project, MLPCN validation set, flow cytometry (AID 2523;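 active = response below a set limit, under 55% cells CD8-positive and vesicle-bound, and CD8 cells' 90th-percentile brightness under 279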;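 for vesicle binding response: mean PE anti-B7-1 fluorescence of CD8+ cells relative to row control; 100% = QL9-loaded vesicles with DMSO vehicle in the same plate row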). As to conditions: 2C mouse CD8+ T cells, at 7 µM, stronger effect = lower value; double positive events: measured here: CD8+/vesicle+ event percentage. In general terms: A flow cytometer gives signals particle by particle.
For `CSCC[C@H](NC(=O)OC(C)(C)C)C(=O)N1CCC(C(=O)N[C@@H](C)C(=O)O)CC1`, the vesicle binding response is 154% (inactive) and the double positive events came out at 65.4%.
The matching figures for `Cc1cc(-c2nn(-c3ccccc3F)cc2CN2CCCC(O)C2)c(C)s1` (configuration not stated): 148% (inactive) and 56.6%.
Regarding `COCCCNc1nc2c([nH]1)c(=O)[nH]c(=O)n2C`, the double positive events amounted to 63.1% and the vesicle binding response was 156% (inactive).
The matching figures for `CC(C)Oc1ccc2c(=O)c(-c3ccccc3)coc2c1`: 66.7% and 209% (inactive).
The matching figures for `O=C(Nc1cccc(Oc2c(F)c(F)c(F)c(F)c2F)c1)N1C[C@@H]2C[C@@H](C1)c1cccc(=O)n1C2`: 63.7% and 215% (inactive).
For `CCCCC[C@H](O)/C=C/C1=C(CCCCCCC(=O)O)C(=O)CC1`, the double positive events worked out at 56.3% and the vesicle binding response is 98.4% (inactive).
Regarding `CC(=O)OC[C@H]1O[C@@H](Sc2cccc3cccnc23)[C@H](OC(C)=O)[C@@H](OC(C)=O)[C@H]1OC(C)=O`, the double positive events is 62.5% and the vesicle binding response is 187% (inactive).
On to `COc1cc(OC)cc(C(C)=O)c1`, for which the vesicle binding response was 149% (inactive) and the double positive events amounted to 68.7%.
Take `Nc1ccc2nc(Cc3ccccc3)[nH]c2c1`: the double positive events came to 60.5% and the vesicle binding response is 192% (inactive).
Consider `COc1ccc2c(c1)[N+](C)(C)C(C)(C)C=C2C`, for which the vesicle binding response is 953% (inactive) and the double positive events is 70.1%.
As to `COc1ccc(CCN(C)Cc2nc(Cc3ccc(OC)c(OC)c3)no2)cc1OC`, the double positive events worked out at 62.5% and the vesicle binding response was 222% (inactive).
The matching figures for `N=c1c[n+](N2CCOCC2)[n-]o1`: 65% and 236% (inactive).
The matching figures for `CCCc1cc(=O)[nH]c(=S)[nH]1`: 61.7% and 144% (inactive).
For `COC(=O)c1ccccc1NC(=O)c1ccc(COc2ccc3c(c2)CCC3)cc1`, the double positive events worked out at 64.4% and the vesicle binding response was 521% (inactive).
As to `CC1(C)Cc2ccccc2-c2nc(-c3ccccc3)oc(=O)c21`, the double positive events came to 63.3% and the vesicle binding response is 149% (inactive).
`Cc1cc(=O)oc2c(CN(C)Cc3ccccc3)c(O)ccc12`: the double positive events is 62.4% and the vesicle binding response is 434% (inactive).
The matching figures for `CC1=NN(c2ccccc2)C(=O)C1`: 62.5% and 206% (inactive).
The matching figures for `CCOc1ccc2ccccc2c1C(=O)N[C@@H]1C(=O)N2[C@@H]1SC(C)(C)[C@@H]2C(=O)O`: 67.6% and 994% (inactive).
The matching figures for `O=C1CC2(CCCC2)CC(=O)N1CCCCN1CCN(c2ncccn2)CC1`: 64.3% and 1050% (inactive).
With `Cc1ccc(C2=NOC(=O)/C2=C\C=C\c2ccccc2)cc1`, the vesicle binding response was 167% (inactive) and the double positive events came to 69.9%.
Turning to `COc1ccc2c3c([nH]c2c1)C1(NCC3)C(=O)Nc2ccccc21` (configuration not stated), the double positive events was 59.5% and the vesicle binding response is 175% (inactive).
The matching figures for `CC1(C)S[C@@H]2[C@H](NC(=O)Cc3ccccc3)C(=O)N2[C@H]1C(=O)O`: 66.2% and 185% (inactive).
The matching figures for `COc1cc2cc(C(=O)O)[nH]c2c(OC)c1OC`: 61% and 187% (inactive).
The matching figures for `Clc1cc(-c2ccc(/C=N/n3cnnc3)o2)ccc1Br`: 56.6% and 130% (inactive).

The target of the next experiment is Integrin beta-1 (Homo sapiens) + Integrin alpha-4 (Homo sapiens) (UniProt P13612+P05556). Nature of the experiment: inhibition of HUTS-21 binding to VLA-4, pilot screen, VLA-4 allosteric modulator project, U937 cells, HUTS-21 mAb, flow cytometry, validation set (AID 2674).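 Note: antibody binding induced by the VLA-4 ligand LDV present at three times its Kd; 0% = LDV ligand with antibody and no compound and 100% = antibody without LDV.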 The note with it: HUTS-21 LIBS mAb binding, at 6.7 µM, stronger effect = higher value, binding induced by LDV ligand.
Sequence of Integrin beta-1 (Homo sapiens) + Integrin alpha-4 (Homo sapiens) (P05556 whole entry, looked up): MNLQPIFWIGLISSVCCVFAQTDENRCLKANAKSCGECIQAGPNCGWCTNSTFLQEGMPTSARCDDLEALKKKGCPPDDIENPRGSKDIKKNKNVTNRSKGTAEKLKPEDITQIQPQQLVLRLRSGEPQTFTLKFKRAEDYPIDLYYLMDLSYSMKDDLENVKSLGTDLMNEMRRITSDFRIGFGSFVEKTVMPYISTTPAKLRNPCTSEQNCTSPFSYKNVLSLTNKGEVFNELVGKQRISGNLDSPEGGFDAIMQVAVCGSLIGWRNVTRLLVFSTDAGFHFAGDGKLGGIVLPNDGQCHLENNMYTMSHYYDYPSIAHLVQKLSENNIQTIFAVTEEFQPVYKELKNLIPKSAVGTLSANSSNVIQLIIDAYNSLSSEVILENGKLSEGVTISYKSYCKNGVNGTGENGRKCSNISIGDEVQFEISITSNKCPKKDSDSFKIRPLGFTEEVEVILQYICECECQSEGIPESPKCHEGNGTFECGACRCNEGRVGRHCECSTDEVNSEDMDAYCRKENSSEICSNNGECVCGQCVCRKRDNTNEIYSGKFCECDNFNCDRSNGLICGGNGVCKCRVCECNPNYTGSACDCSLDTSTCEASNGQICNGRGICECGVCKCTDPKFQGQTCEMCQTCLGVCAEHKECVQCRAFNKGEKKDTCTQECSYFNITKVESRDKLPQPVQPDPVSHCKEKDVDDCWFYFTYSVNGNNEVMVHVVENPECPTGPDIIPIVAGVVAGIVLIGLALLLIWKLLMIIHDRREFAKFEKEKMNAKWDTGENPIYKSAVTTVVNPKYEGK
Sequence of Integrin beta-1 (Homo sapiens) + Integrin alpha-4 (Homo sapiens) (P13612 whole entry, looked up): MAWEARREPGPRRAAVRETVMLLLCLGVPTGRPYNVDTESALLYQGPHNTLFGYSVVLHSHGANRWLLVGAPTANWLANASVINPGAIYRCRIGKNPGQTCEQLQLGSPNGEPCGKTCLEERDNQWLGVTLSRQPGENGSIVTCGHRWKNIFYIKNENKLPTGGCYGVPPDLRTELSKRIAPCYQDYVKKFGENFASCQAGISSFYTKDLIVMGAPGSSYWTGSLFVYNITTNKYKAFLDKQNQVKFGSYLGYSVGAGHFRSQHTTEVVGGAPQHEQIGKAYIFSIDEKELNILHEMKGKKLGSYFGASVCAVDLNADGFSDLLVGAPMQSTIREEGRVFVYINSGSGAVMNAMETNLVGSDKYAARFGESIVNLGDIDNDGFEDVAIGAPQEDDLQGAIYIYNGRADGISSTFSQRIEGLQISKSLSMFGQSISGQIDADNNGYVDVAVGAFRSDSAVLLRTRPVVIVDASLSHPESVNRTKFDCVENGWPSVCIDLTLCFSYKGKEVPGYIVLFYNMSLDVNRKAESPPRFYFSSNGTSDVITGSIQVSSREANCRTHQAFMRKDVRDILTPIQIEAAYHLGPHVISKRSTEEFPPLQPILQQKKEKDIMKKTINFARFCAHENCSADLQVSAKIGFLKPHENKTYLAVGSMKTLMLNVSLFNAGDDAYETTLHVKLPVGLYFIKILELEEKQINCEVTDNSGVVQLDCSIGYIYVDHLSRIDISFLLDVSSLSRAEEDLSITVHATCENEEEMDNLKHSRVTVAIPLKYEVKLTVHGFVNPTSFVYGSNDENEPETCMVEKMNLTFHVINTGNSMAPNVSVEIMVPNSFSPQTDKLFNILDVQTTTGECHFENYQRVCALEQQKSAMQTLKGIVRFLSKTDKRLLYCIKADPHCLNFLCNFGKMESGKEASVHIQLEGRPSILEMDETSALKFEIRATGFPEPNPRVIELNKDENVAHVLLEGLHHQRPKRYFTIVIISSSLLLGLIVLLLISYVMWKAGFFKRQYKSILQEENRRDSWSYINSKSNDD
Broadly, the inhibition is the relative decrease from the control value, in per cent. Consider `S=C(NCCOCCOCCNC(=S)Nc1ccccc1)Nc1ccccc1`, for which the inhibition was -22.3% (inactive).
Still for that read-out and setting: the same measure for `Cc1ccc(CN2CCN(Cc3cn[nH]c3C3CCCCC3)CC2CCO)cc1` (configuration not stated): 21% (inactive).
Take `OCCC1CN(Cc2ccccc2-c2ccco2)CCN1C1CCCC1` (configuration not stated): the inhibition was 12.5% (inactive).
In the case of `COc1ccc2oc(-c3ccco3)cc(=O)c2c1`, the inhibition is -8.9% (inactive).
The same measure, in the same setting: the figure for `Nc1nc2c(nc(SCc3ccccc3Br)n2C2OC(CO)C(O)C2O)c(=O)[nH]1` (configuration not stated) is -1.79% (inactive); for `O=C(CCC(=O)NCCO)NCCO` it is -1.12% (inactive); for `Cc1cc(=O)[nH]c(=S)[nH]1` it is 12.3% (inactive).
Same read-out and setting: the same measure for `CN(C)C(=O)Oc1cccc([N+](C)(C)C)c1`: -2.82% (inactive) and 3.67% (inactive); for `COc1cc(/C=C/C(=O)O)cc(S(=O)(=O)NCCCO)c1OC`: 6.4% (inactive); for `COC(=O)c1sccc1NC(=O)Nc1ccccc1F`: 5.61% (inactive).
Still for that read-out and setting: the same measure for `CC1(C)C(=O)OC(/C=C\c2ccccc2)C(C)(C)C1=O` (configuration not stated): 1.44% (inactive); for `O=C(/C=C/c1ccc(F)cc1)NC(=S)N1CCCCC1c1cccnc1` (configuration not stated): -3.67% (inactive); for `COc1cc2c(cc1OC)C1(CCCC1)CNC2c1cccc([N+](=O)[O-])c1` (configuration not stated): -57.8% (inactive).
In the case of `O=C(NCCO)c1ccc(Cl)c(Cl)c1`, the inhibition was -11.8% (inactive).
Take `N#C/C(=C\c1ccc(O)c(O)c1)C(=O)NCCCc1ccccc1`: the inhibition is -13% (inactive).
As for `CSCC[C@H](NC(=O)OC(C)(C)C)C(=O)N1CCC(C(=O)N[C@@H](C)C(=O)O)CC1`, the inhibition is 9.71% (inactive).
On to `Cc1cc(-c2nn(-c3ccccc3F)cc2CN2CCCC(O)C2)c(C)s1` (configuration not stated), for which the inhibition is 5.69% (inactive).
As to `COCCCNc1nc2c([nH]1)c(=O)[nH]c(=O)n2C`, the inhibition was 9.95% (inactive).
`CC(C)Oc1ccc2c(=O)c(-c3ccccc3)coc2c1`: the inhibition was -7.12% (inactive).
On the same count and under the same terms, the figure for `O=C(Nc1cccc(Oc2c(F)c(F)c(F)c(F)c2F)c1)N1C[C@@H]2C[C@@H](C1)c1cccc(=O)n1C2` is 15.1% (inactive); for `CCCCC[C@H](O)/C=C/C1=C(CCCCCCC(=O)O)C(=O)CC1` it is -9.13% (inactive); for `CC(=O)OC[C@H]1O[C@@H](Sc2cccc3cccnc23)[C@H](OC(C)=O)[C@@H](OC(C)=O)[C@H]1OC(C)=O` it is -5.38% (inactive).
As for `COc1cc(OC)cc(C(C)=O)c1`, the inhibition was 14.2% (inactive).
Consider `Nc1ccc2nc(Cc3ccccc3)[nH]c2c1`, for which the inhibition is 3.55% (inactive).
Regarding `COc1ccc2c(c1)[N+](C)(C)C(C)(C)C=C2C`, the inhibition is 15.1% (inactive).
Regarding `COc1ccc(CCN(C)Cc2nc(Cc3ccc(OC)c(OC)c3)no2)cc1OC`, the inhibition was 15.1% (inactive).
On to `N=c1c[n+](N2CCOCC2)[n-]o1`, for which the inhibition was 13% (inactive).
As to `CCCc1cc(=O)[nH]c(=S)[nH]1`, the inhibition is -2.43% (inactive).
Still for that read-out and setting: the figure for `COC(=O)c1ccccc1NC(=O)c1ccc(COc2ccc3c(c2)CCC3)cc1` is 7.85% (inactive); for `CC1(C)Cc2ccccc2-c2nc(-c3ccccc3)oc(=O)c21` it is 2.29% (inactive).
Consider `Cc1cc(=O)oc2c(CN(C)Cc3ccccc3)c(O)ccc12`, for which the inhibition was 12% (inactive).
The same measure, in the same setting: the figure for `CC1=NN(c2ccccc2)C(=O)C1` is -14.5% (inactive); for `CCOc1ccc2ccccc2c1C(=O)N[C@@H]1C(=O)N2[C@@H]1SC(C)(C)[C@@H]2C(=O)O` it is -3.57% (inactive); for `O=C1CC2(CCCC2)CC(=O)N1CCCCN1CCN(c2ncccn2)CC1` it is 7.85% (inactive).
For `Cc1ccc(C2=NOC(=O)/C2=C\C=C\c2ccccc2)cc1`, the inhibition was 33.8% (inactive).
For the compound `COc1ccc2c3c([nH]c2c1)C1(NCC3)C(=O)Nc2ccccc21` (configuration not stated), the inhibition is -15.4% (inactive).
Same read-out and setting: the same measure for `CC1(C)S[C@@H]2[C@H](NC(=O)Cc3ccccc3)C(=O)N2[C@H]1C(=O)O`: 15.1% (inactive).
As for `COc1cc2cc(C(=O)O)[nH]c2c(OC)c1OC`, the inhibition is -1.49% (inactive).
`Clc1cc(-c2ccc(/C=N/n3cnnc3)o2)ccc1Br`: the inhibition was -3.77% (inactive).
